Test results reported in the supplement of paper PMC3334620.
Over roughly 33,000 sequences, “E-score (-0.5 to 0.5)” has its median near -0.013; the highest 2% begin near 0.3. The full list was thinned out, with the highest values kept by preference.

biological target: T1, Msn1 (UniProt P22148); assay: PBM E-score (8-mer binding enrichment) (E-score (-0.5 to 0.5)); higher = stronger / more preferred TF binding; conditions: protein concentration: 200 nM; construct: GST-full length
T1 sequence: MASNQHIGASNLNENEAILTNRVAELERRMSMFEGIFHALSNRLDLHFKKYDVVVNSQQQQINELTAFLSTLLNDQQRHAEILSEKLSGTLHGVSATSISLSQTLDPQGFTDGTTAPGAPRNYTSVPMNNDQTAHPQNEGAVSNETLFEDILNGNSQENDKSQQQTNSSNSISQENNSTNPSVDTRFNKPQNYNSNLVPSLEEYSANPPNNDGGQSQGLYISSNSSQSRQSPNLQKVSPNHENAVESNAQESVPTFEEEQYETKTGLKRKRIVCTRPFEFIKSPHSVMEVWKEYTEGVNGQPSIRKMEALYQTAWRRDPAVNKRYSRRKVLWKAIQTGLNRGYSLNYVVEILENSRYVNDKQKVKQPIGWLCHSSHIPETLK
Method in brief: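 Bound GST-tagged yeast transcription factors, applied at about 100-200 nM to double-stranded universal all-10-mer Agilent arrays, were detected with fluorescent anti-GST. Scans were normalised with masliner. A modified Wilcoxon-Mann-Whitney statistic, the E-score, was assigned to each ungapped eight-base word pooled with its reverse complement by the Universal PBM Analysis Suite.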

| Sequence | PBM E-score |
| --- | --- |
| ACAAAGGC | 0.098 |
| AGTGGACC | -0.0955 |
| TACGGACA | 0.44 |
| CGTTGTCC | 0.413 |
| AAGACATA | 0.382 |
| AGAAAACT | 0.116 |
| CGCTATAC | -0.194 |
| AAAGGACC | -0.105 |
| GATGACTA | -0.0556 |
| ATCCGACA | 0.128 |
| GGTCAAAC | 0.114 |
| GTATGTAA | 0.0384 |
| AGCATACC | -0.0756 |
| GAAGACCA | -0.102 |
| ATAACGAT | -0.192 |
| GACAATCC | 0.355 |
| GGGTTAGA | -0.178 |
| TAATGAAA | 0.226 |
| ATAGGGCC | -0.158 |
| ATGTCGTA | 0.395 |
| TATATAAA | 0.253 |
| CGGTGTCA | 0.0418 |
| ACCGTCGT | 0.142 |
| GCACAGGA | 0.0138 |
| CAAAGACA | 0.361 |

| Sequence | PBM E-score |
| --- | --- |
| ATGGACGC | 0.122 |
| AAAATCTG | 0.182 |
| ATGTCTGA | 0.425 |
| GCCTAAAC | 0.0003 |
| GCTGCGTA | -0.124 |
| CGACCGCG | -0.0918 |
| CTGCTCAA | 0.0116 |
| ACGACACG | 0.206 |
| AGAGGCAA | -0.0984 |
| ATTGTCTA | 0.391 |
| AATCAAAA | 0.089 |
| TACCCGCA | -0.0605 |
| ACGTGCTA | -0.167 |
| ACAGTCAG | 0.0633 |
| AGAAATAT | 0.181 |
| CGTCATAA | 0.122 |
| CAACGACG | -0.0172 |
| GACAATTA | 0.426 |
| GGACCGGA | 0.113 |
| CTGTCCAA | 0.287 |
| AGGTCCCA | -0.081 |
| TATGGAGA | 0.0848 |
| CCAAATAG | -0.0591 |
| ATGACGAA | 0.0573 |
| AGACATGC | 0.21 |

| Sequence | PBM E-score |
| --- | --- |
| CGAACATA | 0.128 |
| GATGTCCA | 0.458 |
| ATACTAGA | 0.125 |
| CCTCCTGA | -0.153 |
| ATAGACAA | 0.41 |
| ACTGTCAC | 0.00673 |
| ACTCGTAC | -0.0875 |
| ACAACCCA | 0.0013 |
| AAATGTTA | 0.165 |
| CATGTCCC | 0.459 |
| AATGGCCT | -0.164 |
| CGTCCGGA | 0.331 |
| GACAAGAC | 0.311 |
| GAGAGACA | 0.246 |
| AAGTCCCG | 0.283 |
| AAGCAAAG | -0.064 |
| TGGGGACA | 0.433 |
| GCAAATAA | 0.0601 |
| AGATTTTC | 0.0741 |
| AATTTGTG | 0.186 |
| CCACCACA | -0.214 |
| CGCCTGGA | -0.0478 |
| GACGTCCA | 0.207 |
| AAGCGCCC | -0.264 |
| CCGAGACA | 0.319 |

| Sequence | PBM E-score |
| --- | --- |
| TCAGGAAA | 0.0903 |
| AATGCGGG | 0.145 |
| ATATGTGG | 0.0596 |
| ACAATTGA | 0.257 |
| TAGGAATA | 0.0598 |
| GATTGTGC | -0.0365 |
| ACCATGGG | -0.161 |
| CATTTGTA | 0.36 |
| CCTACCAA | 0.133 |
| GGTCTGAA | 0.0803 |
| GCCTTCGC | -0.098 |
| AAGGAGAT | -0.164 |
| ACCTAAAA | 0.0426 |
| AAATGTGT | 0.292 |
| AGGTCCTC | -0.119 |
| TGGACTAA | 0.183 |
| AAAATTTG | 0.16 |
| TGGGACAA | 0.471 |
| GGTGAGAC | 0.0221 |
| GTCCGACA | 0.322 |
| ATCGCAAC | -0.0713 |
| CAAGATGG | -0.0978 |
| GCTTGAAC | 0.187 |
| AACATTAC | -0.108 |
| TAAGCTCA | -0.0986 |

| Sequence | PBM E-score |
| --- | --- |
| ACAACATG | 0.0414 |
| AAGCCAAG | -0.237 |
| GTTAGACA | 0.33 |
| ATACACTG | 0.0602 |
| TTGCCAAA | -0.0227 |
| AAAAATAT | 0.208 |
| CGGACCTA | 0.00062 |
| AAGTGTCG | 0.126 |
| GTGGAAAC | 0.164 |
| ACAGTGCG | -0.181 |
| ACAATGGG | 0.196 |
| GATGGAGC | -0.185 |
| GCTACCGA | -0.00569 |
| AGCTTTCC | -0.198 |
| CGTTACTC | -0.115 |
| CTTATGTC | 0.374 |
| AAAGACAG | 0.193 |
| AGACTTGC | -0.136 |
| AAACATAC | -0.0227 |
| CCATTTGA | -0.0557 |
| CATTGTCA | 0.158 |
| GCCGGACA | 0.357 |
| GGAGACAA | 0.32 |
| AAATATGA | 0.154 |
| ACAAATGG | 0.345 |

| Sequence | PBM E-score |
| --- | --- |
| ATATTCCG | 0.321 |
| ACATTCAA | 0.134 |
| AGGGGACC | -0.207 |
| AGTCTGAA | 0.029 |
| ACATTGTA | 0.143 |
| CCCAGACC | -0.348 |
| GAACATCC | 0.162 |
| ACATACAC | 0.207 |
| GAGACCTA | -0.0946 |
| GGGACAGA | 0.262 |
| CGTTGGAA | -0.0918 |
| CGTGTCGA | 0.0442 |
| ACATATTC | 0.34 |
| CGACATGA | 0.207 |
| CATTATGC | -0.00798 |
| TCCTCTAA | -0.0667 |
| GCACATTA | -0.0601 |
| CAACGGAC | 0.121 |
| ATGCTCCC | -0.341 |
| AAGACAAT | 0.409 |
| GAGGACCC | -0.218 |
| GAATGACC | 0.201 |
| ATTCAGGC | 0.0647 |
| AGACAATG | 0.295 |
| CACATGCC | 0.0209 |

| Sequence | PBM E-score |
| --- | --- |
| AAGGACTT | 0.347 |
| TGAACTCA | 0.0356 |
| CGGTCGCA | -0.0568 |
| CGGGACTC | 0.0112 |
| GAGAAACA | 0.0761 |
| ATGTCCGG | 0.457 |
| CGCAAAGC | 0.0415 |
| GTCTCAGA | 0.0346 |
| GTGGGACA | 0.455 |
| CGGTTAGA | -0.22 |
| TAGGTGAA | 0.0103 |
| GAGTCCAA | -0.0901 |
| AGACAAGC | 0.307 |
| CGTGTACA | 0.277 |
| CTTATGAC | 0.233 |
| GTAGACAA | 0.309 |
| ATGCGACG | -0.249 |
| AAAACCAG | 0.152 |
| GATAAGGC | 0.0376 |
| ACATTTAT | 0.319 |
| ATCCCGAT | 0.125 |
| ACAGACAG | 0.222 |
